A selection: hits, their analogues and other compounds. The true share with any hit is near 3.7%.
Tau FP inhib: blocks human tau fibril formation measured by polarization | AID 1468 | P10636 | Potency, µM (titrated, usually from 57.7 µM), inactives show at the top dose activity, negative = inhibition, usual class: inhibitors | K18 P301L tau heparin fibrillization, Alexa594 FP, 6 h | actives 0.39% (n = 280,000); further: on the % scale 0 is the no-effect control and ±100 the full control effect; nearly all actives have a fitted effect of over 55% in size
Target sequence (P10636 561-689 P618L limits assumed): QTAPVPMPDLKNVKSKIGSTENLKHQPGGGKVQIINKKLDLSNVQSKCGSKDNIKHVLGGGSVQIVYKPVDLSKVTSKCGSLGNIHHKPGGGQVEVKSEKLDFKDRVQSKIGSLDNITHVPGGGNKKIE
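K18 P301L tau (15 uM unlabeled/0.24 uM Alexa 594-labeled, final) + compound + heparin 20 uM final; 100 mM NaOAc pH 7; 6 hr 37 C; ThT 30 uM final added, 1 hr RT; FP ex 555/em 632 nm.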
HTT aggregate: reduces HttQ103-GFP aggregates in PC12 cells. PC12 HttQ103-GFP aggregates, Acumen cytometry, 40 h. Potency, µM (doses to about 46.1 µM), for inactives: top-dose activity change, negative = inhibition, usual class: inhibitors. actives 1.1% (n = 220,000). AID 1688; further: on the % scale 0 is the no-effect control and ±100 the full control effect; nearly all actives have a fitted effect of over 60% in size
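PC12 cells stably carrying ecdysone-inducible HTT exon 1 Q103–GFP were induced with tebufenozide (100 nM final) and treated with library compounds in titration. GFP aggregates in lysates were counted by laser scanning cytometry.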
Tau fibril ThT: tau fibrillization inhibition (ThT binding); actives 2.1% (n = 270,000); Potency, µM (doses to about 57.4 µM), for inactives: top-dose activity, negative = inhibition, most hits filed as inhibitors; recombinant tau K18 P301L, heparin-induced fibrillization, ThT fluorescence; P10636; further: on the % scale 0 is the no-effect control and ±100 the full control effect; nearly all actives have a fitted effect of over 55% in size
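Using a mix of unlabeled (15 uM) and Alexa 594-labeled (0.24 uM) tau K18 P301L, heparin-triggered fibrillization over 6 hr at 37 C was scored by ThT fluorescence.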
Tau fluor counter: counter-screen for tau fibril formation inhibitors; actives 0.93% (n = 280,000); AID 1463; tau K18 P301L Alexa594 fluorescence, heparin fibrillization; Potency, µM (doses to about 57.7 µM), inactives show at the top dose activity change, negative = decrease; further: on the % scale 0 is the no-effect control and ±100 the full control effect; nearly all actives have a fitted effect of over 55% in size
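Human tau K18 P301L (15 uM unlabeled, 0.24 uM Alexa 594-labeled) in 100 mM sodium acetate pH 7 with 20 uM heparin, 6 hr at 37 C. ThT 30 uM added, 1 hr ambient; Alexa 594 FP and total fluorescence read at 555/632 nm.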
HTT ATP protect: protects HTT-Q103 PC12 cells, measured by ATP. PC12 HTT-Q103 induced, cytoprotection, ATP luminescence, 40 h. actives 0.14% (n = 230,000). AID 1471. Potency, µM (doses to about 56.4 µM), without a hit: cytoprotection (ATP increase), hits mostly activators; further: % of control where 0% means no effect; nearly all actives have a fitted effect of over 45% in size
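Rat PC12, Q103 Htt exon1-GFP fusion, ecdysone promoter; tebufenozide inducer 100 nM final; compound titration; qHTS, 1500 cells/well; ATPlite luminescent read.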
* = called active by the depositor; ? = inconclusive; / = no result shown; ! = a repeat was not active; [ ] = another dose, or the depositor's remark. The call rests on the fitted dose curve; in most records, active means well fitted curve in the direction sought with a large enough effect; inconclusive means small, poorly fitted or top-dose-only effect, or another doubt; inactive means no such curve, though single readings can be large; an effect the other way counts as inactive or inconclusive. Potency means the concentration at half of the fitted maximal effect.

SMILES	Tau FP inhib	HTT aggregate	Tau fibril ThT	Tau fluor counter	HTT ATP protect
CC(=O)c1ccc(NC(=O)CSc2nnc(Cn3cnc4ccccc43)o2)cc1	-4.6%	-2.5%[9.22 µM]	-13.8%	-12.8%	2.1%[10 µM]
Cc1[nH]c2ccccc2c1C(c1ccccn1)c1c(C)[nH]c2ccccc12	16.6%	-6.4%	?	?	-25.9%
CC1(C)S[C@@H]2[C@H](C(=O)O)N=C(Cc3ccccc3)N2[C@H]1C(=O)O	/	/	/	/	-2.7%[10 µM]
COc1ccc(CNC(=O)c2cnc3sc(N4CCCCCC4)nn3c2=O)cc1	7.7%	/	5.6%	5.1%	/
Cc1nnc(NC(=O)CSc2nnnn2Cc2ccccc2)s1	5.1%	0.355µM*	5.6%	3.9%	?
COc1ccc2c(c1)CC/C(=C\C=C\c1ccccc1)C2=O	-8.3%	?	2.51µM*	-25.4%	7.3%[10 µM]
O=C(COc1ccc(Cl)cc1)Nc1cnn(Cc2c(Cl)cccc2Cl)c1	-14.3%	2.6%	-4.7%	-19.7%	-41.7%
CCCCN=c1scc(-c2ccc3c(c2)NC(=O)CO3)n1N=C1CCCC1	16.6%	?	?	?	15.2%
COc1ccc(-c2nc(-c3ccccc3)c(-c3cccs3)[nH]2)cc1OC	?	?	?	14.1µM*[quencher]	-55.0%
Cc1cc(N/N=C/c2ccc(Cl)cc2)nc(NCc2ccccc2)n1	?	12.6µM*	?	?	/
CCn1c(C(=O)N2CCCC(C(=O)NCCCOC)C2)cc2sccc21 (stereo not given)	0.3%	/	3.2%	-0.7%	/
Cc1ccc(C2(c3ccc(C)cc3)CC2C(=O)Nc2ccc([N+](=O)[O-])cc2O)cc1 (stereo not given)	?	7.08µM*	-13.8%	10µM*[quencher]	-68.0%
CC1(C)C(=O)N(CC(=O)Nc2ccc(OC(F)(F)F)cc2)c2ccccc21	-15.4%	/	0.0%	-28.0%	/
O=C(Nc1ccc(Br)cc1Cl)NC1CC1	0.6%	17.8µM*	-5.9%	-0.9%	-19.2%
CCOC(=O)/C(=C/C=C1\Sc2ccccc2N1CC)C(C)=O	?	-4.1%	?	-23.3%	-11.8%[10 µM]
C(=N\Nc1nc(-c2ccccc2)cs1)/c1ccncc1	7.3%	15.0%[9.22 µM]	15.8µM*	12.6µM*[quencher]	-2.1%[10 µM]
O=C(O)CSc1cc(C(=O)c2cc(F)ccc2O)cn2c(=O)c3c(-c4ccccc4)csc3nc12	-12.6%	-26.8%[9.22 µM]	28.2µM*	-25.3%	-23.8%[10 µM]
COc1ccccc1Nc1nc(-c2sc(NC(=O)C(C)(C)C)nc2C)cs1	11.6%	-19.4%	?	?	-37.6%
COc1ccccc1CNC(=O)CCCn1c(=O)c2cccn2c2ccccc21	-13.0%	/	-18.8%	-29.2%	/
Cc1ccc(NC(=O)Cc2ccc(Cl)c(Cl)c2)cc1S(=O)(=O)N(C)C	?	?	6.0%	?	15.9%[10 µM]
c1ccc(-c2ccc(N3CCCC4(CCNCC4)C3)cc2)cc1	/	/	/	/	-309.3%
COc1cc(C(N)=O)ccc1OCc1ccccc1	-0.3%	3.5%	-0.7%	-0.4%	-28.5%
COc1cc(O)c2c(c1)OC(C)(C)CC2=O	-5.5%	9.9%	3.8%	-3.6%	9.8%[10 µM]
c1ccc(-c2csc3ncnc(NCC4COc5ccccc5O4)c23)cc1 (stereo not given)	-1.2%	8.91µM*	-17.5%	-11.6%	17.2%[10 µM]
CCc1ccc(NC(=O)CSc2nc3ccccc3c(=O)n2CCNC(C)=O)cc1	-1.5%	/	4.9%	-0.4%	/
SMILES	Tau FP inhib	HTT aggregate	Tau fibril ThT	Tau fluor counter	HTT ATP protect
O=C(Nc1nc(-c2ccccc2)cs1)c1ccccc1NS(=O)(=O)c1ccc(F)cc1	?	1.78µM*	14.1µM*	?	-71.5%[10 µM]
Cc1ccc(NC(=O)c2ccc(NCCN)c([N+](=O)[O-])c2)cc1	7.6%	-1.4%	14.1µM*	-27.6%	22.5%[10 µM]
CCSc1nnc(NC(=O)C(C)(C(F)(F)F)C(F)(F)F)s1	6.8%	25.1µM*	0.7%	-4.1%	-44.1%
O=C(CCn1c(=O)c2ccccc2n(CC(=O)Nc2ccc(F)cc2)c1=O)NCCc1ccccc1	?	/	-1.1%	-21.7%	/
Cc1ccc(S(=O)(=O)Cc2nc(-c3ccc(C(=O)NCc4ccccc4F)cc3)oc2C)cc1	-10.1%	/	16.5%	-2.1%	/
COc1ccc2nc(N=Nc3ccc(N(C)C)cc3)sc2c1	-12.6%	3.0%	0.891µM*	?	-116.5%
C[C@@](Cc1ccc(O)c(O)c1)(NN)C(=O)O	?	9.0%	14.1µM*!	?	-134.4%
Cc1ccc(NC(=O)Nc2cccc([N+](=O)[O-])c2)cc1F	?	?	?	5.62µM*[quencher]	-5.3%[10 µM]
CCN1/C(=C/c2sc(-c3ccccc3C)c[n+]2C)Sc2ccccc21	2.1%	2.24µM*	?	-1.0%	-130.1%
C(=N\Nc1ccccc1)/c1ccc(N2CCOCC2)cc1	12.0%	-11.1%	35.5µM*	?	-43.7%
Cc1[nH]c2ccccc2c1/C=N/NC(=O)c1cccc(S(=O)(=O)Nc2cccc(C(F)(F)F)c2)c1	?	?	?	8.91µM*[quencher]	9.5%[10 µM]
N#C/C(=C\c1ccc(-c2ccc(Br)cc2)o1)C(=O)NCCc1c[nH]c2ccccc12	7.0%	9.6%	?	?	-10.9%[10 µM]
COc1ccccc1N1CCN(CCCNc2cc(=O)n(C)c(=O)n2C)CC1	?	24.4%	?	-8.0%	31.6µM*!
COc1ccc(CNC(=O)c2nc(Cn3nc(C)c(Br)c3C)no2)cc1OC	-3.1%	/	-4.5%	-18.5%	/
N#C/C(=C\c1ccccc1)C(=O)Nc1cc(S(=O)(=O)N2CCOCC2)ccc1N1CCCC1	0.9%	?	-9.4%	-5.3%	0.708µM*
CCOc1ccc(NC(=O)Nc2cc(C(C)C)ccc2C)cc1	9.1%	0.4%[9.22 µM]	-4.9%	?	12.8%[10 µM]
Clc1ccc(-c2ccc(C=Nc3ccc(N4CCOCC4)cc3)o2)c(Cl)c1	-0.6%	9.3%	?	-0.9%	-9.6%
C[n+]1c2n(c3ccccc31)N=C(c1ccccc1)CS2	-12.3%	10µM*	?	-14.0%	-48.7%
COc1ccc2noc3c2c1C(=O)c1ccccc1-3	/	/	/	/	-4.8%
CCOc1ccc(C2=C(C(=O)CC)Sc3nncn3N2C(=O)CC)cc1	-13.5%	/	3.16µM*	-28.6%	/
CCCc1cc(-c2[nH]ncc2-c2ccc3c(c2)OCCCO3)c(O)cc1O	?	-31.2%	?	10µM*[quencher]	-3.9%[0.074 µM]
CN(C)CC[C@@](O)(c1ccccc1)c1ccccc1Cl	/	3.0%	/	/	-1.9%
Cc1ccc(CN2C(=O)SC(Nc3ccc(Cl)cc3)C2=O)cc1 (stereo not given)	?	/	-6.2%	?	/
O=C(O)[C@@H]1[C@@H](C(=O)NCc2ccccn2)[C@@H]2C=C[C@@H]1O2	/	/	/	/	-14.4%[10 µM]

Source: PubChem (National Center for Advancing Translational Sciences (NCATS))
